Measurements from PubChem BioAssay AID1159580 (chemical genetic matrix, 2015).
In all, about 5,500 compounds went through this assay and about 2,000 (36%) were called active. Inconclusive results (about 18%) are left out. Cut-off read from the data, not from the text of the source: active = normalized growth mostly below about 0.91 (no sharp cut-off); inconclusive = no clear call, values can overlap the other calls; inactive = mostly above about 0.92. The list shows a part of the results.

Assay: chemical genetic growth profiling, strain panel (AID 1159580);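 note: tested at 20 µM; growth read once vehicle control cultures reached saturation at 30 °C; 1 = growth at the plate median or of vehicle wells; lower values mean less growth of the strain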
Details: growth OD

Measured: normalized growth

CC(=O)Nc1ccccc1
inactive: S. cerevisiae deletion strains, locus YJR066W, strain TOR1, stronger effect = lower value 0.911 | S. cerevisiae deletion strains, locus YJR075W, strain HOC1, stronger effect = lower value 0.99 | S. cerevisiae deletion strains, locus YKL009W, strain mrt4, stronger effect = lower value 0.97 | S. cerevisiae deletion strains, locus YKL068W, stronger effect = lower value 0.99 | S. cerevisiae deletion strains, locus YKL085W, strain MDH1 (second series), stronger effect = lower value 0.977 | S. cerevisiae deletion strains, locus YKL085W, strain MDH1, stronger effect = lower value 0.977 | S. cerevisiae deletion strains, locus YKL160W, strain elf1, stronger effect = lower value 0.985 | S. cerevisiae deletion strains, locus YKL190W, strain CNB1, stronger effect = lower value 0.973 | S. cerevisiae deletion strains, locus YKR001C, strain vps1, stronger effect = lower value 0.98 | S. cerevisiae deletion strains, locus YKR026C, strain gcn3, stronger effect = lower value 0.927 | S. cerevisiae deletion strains, locus YKR091W, strain srl3, stronger effect = lower value 0.95 | S. cerevisiae deletion strains, locus YLL001W, strain dnm1, stronger effect = lower value 0.979 | S. cerevisiae deletion strains, locus YLL026W, stronger effect = lower value 0.972 | S. cerevisiae deletion strains, locus YLL041C, strain sdh2, stronger effect = lower value 0.985 | S. cerevisiae deletion strains, locus YLR027C, strain aat2, stronger effect = lower value 0.961 | S. cerevisiae deletion strains, locus YLR039C, strain RIC1, stronger effect = lower value 0.966 | S. cerevisiae deletion strains, locus YLR058C, strain SHM2, stronger effect = lower value 0.972 | S. cerevisiae deletion strains, locus YLR102C, strain apc9, stronger effect = lower value 0.983 | S. cerevisiae deletion strains, locus YLR113W, strain HOG1, stronger effect = lower value 0.959 | S. cerevisiae deletion strains, locus YLR221C, strain rsa3, stronger effect = lower value 0.967 | S. cerevisiae deletion strains, locus YLR258W, strain gsy2, stronger effect = lower value 0.98 | S. cerevisiae deletion strains, locus YLR262C, strain YPT6 (second series), stronger effect = lower value 0.976 | S. cerevisiae deletion strains, locus YLR262C, strain YPT6, stronger effect = lower value 0.941 | S. cerevisiae deletion strains, locus YLR268W, strain sec22, stronger effect = lower value 0.99 | S. cerevisiae deletion strains, locus YLR320W, strain mms22, stronger effect = lower value 0.964 | S. cerevisiae deletion strains, locus YLR330W, strain CHS5, stronger effect = lower value 0.996 | S. cerevisiae deletion strains, locus YLR342W, strain FKS1 (second series), stronger effect = lower value 1.07 | S. cerevisiae deletion strains, locus YLR342W, strain FKS1, stronger effect = lower value 0.954 | S. cerevisiae deletion strains, locus YLR357W, strain rsc2, stronger effect = lower value 0.967 | S. cerevisiae deletion strains, locus YLR370C, strain arc18, stronger effect = lower value 0.97 | S. cerevisiae deletion strains, locus YLR371W, strain rom2, stronger effect = lower value 0.999 | S. cerevisiae deletion strains, locus YLR384C, strain iki3, stronger effect = lower value 0.986 | S. cerevisiae deletion strains, locus YLR418C, strain cdc73, stronger effect = lower value 1 | S. cerevisiae deletion strains, locus YML016C, strain PPZ1, stronger effect = lower value 0.993 | S. cerevisiae deletion strains, locus YML032C, strain rad52, stronger effect = lower value 0.992 | S. cerevisiae deletion strains, locus YML120C, strain ndi1, stronger effect = lower value 0.967 | S. cerevisiae deletion strains, locus YML124C, strain tub3, stronger effect = lower value 0.982 | S. cerevisiae deletion strains, locus YMR058W, strain fet3, stronger effect = lower value 0.976 | S. cerevisiae deletion strains, locus YMR078C, strain ctf18, stronger effect = lower value 0.982 | S. cerevisiae deletion strains, locus YMR125W, strain sto1, stronger effect = lower value 0.944 | S. cerevisiae deletion strains, locus YMR129W, stronger effect = lower value 0.984 | S. cerevisiae deletion strains, locus YMR205C, strain PFK2, stronger effect = lower value 0.969 | S. cerevisiae deletion strains, locus YMR223W, strain ubp8, stronger effect = lower value 0.985 | S. cerevisiae deletion strains, locus YMR231W, strain pep5, stronger effect = lower value 0.986 | S. cerevisiae deletion strains, locus YMR263W, strain SAP30, stronger effect = lower value 0.981 | S. cerevisiae deletion strains, locus YMR307W, strain GAS1, stronger effect = lower value 1.07 | S. cerevisiae deletion strains, locus YNL067W, strain RPL9B, stronger effect = lower value 0.964 | S. cerevisiae deletion strains, locus YNL071W, strain lat1, stronger effect = lower value 0.976 | S. cerevisiae deletion strains, locus YNL183C, strain NPR1, stronger effect = lower value 0.915 | S. cerevisiae deletion strains, locus YNL209W, strain ssb2, stronger effect = lower value 0.975 | S. cerevisiae deletion strains, locus YNL233W, strain BNI4, stronger effect = lower value 0.978 | S. cerevisiae deletion strains, locus YNL248C, strain rpa49, stronger effect = lower value 0.969 | S. cerevisiae deletion strains, locus YNL250W, strain rad50, stronger effect = lower value 0.97 | S. cerevisiae deletion strains, locus YNL271C, strain bni1, stronger effect = lower value 0.995 | S. cerevisiae deletion strains, locus YNL298W, strain CLA4, stronger effect = lower value 0.986 | S. cerevisiae deletion strains, locus YNL307C, strain MCK1, stronger effect = lower value 0.987 | S. cerevisiae deletion strains, locus YNL322C, strain KRE1 (second series), stronger effect = lower value 0.942 | S. cerevisiae deletion strains, locus YNR049C, strain mso1, stronger effect = lower value 0.952 | S. cerevisiae deletion strains, locus YNR052C, strain pop2, stronger effect = lower value 0.996 | S. cerevisiae deletion strains, locus YOL006C, strain TOP1, stronger effect = lower value 0.928 | S. cerevisiae deletion strains, locus YOL012C, strain htz1 0.771 | S. cerevisiae deletion strains, locus YOL147C, strain pex11, stronger effect = lower value 0.982 | S. cerevisiae deletion strains, locus YOR001W, strain rrp6, stronger effect = lower value 0.979 | S. cerevisiae deletion strains, locus YOR061W, strain CKA2, stronger effect = lower value 0.959 | S. cerevisiae deletion strains, locus YOR069W, strain VPS5, stronger effect = lower value 0.994 | S. cerevisiae deletion strains, locus YOR070C, strain gyp1, stronger effect = lower value 0.972 | S. cerevisiae deletion strains, locus YOR080W, strain dia2, stronger effect = lower value 0.961 | S. cerevisiae deletion strains, locus YOR083W, strain WHI5, stronger effect = lower value 0.965 | S. cerevisiae deletion strains, locus YOR106W, strain vam3, stronger effect = lower value 0.956 | S. cerevisiae deletion strains, locus YOR136W, strain idh2, stronger effect = lower value 0.988 | S. cerevisiae deletion strains, locus YOR144C, strain elg1, stronger effect = lower value 0.987 | S. cerevisiae deletion strains, locus YOR184W, strain ser1, stronger effect = lower value 0.981 | S. cerevisiae deletion strains, locus YOR231W, strain MKK1, stronger effect = lower value 0.968 | S. cerevisiae deletion strains, locus YOR265W, strain rbl2, stronger effect = lower value 0.973 | S. cerevisiae deletion strains, locus YOR270C, strain vph1, stronger effect = lower value 0.927 | S. cerevisiae deletion strains, locus YOR290C, strain snf2, stronger effect = lower value 0.971 | S. cerevisiae deletion strains, locus YOR316C, strain cot1, stronger effect = lower value 0.978 | S. cerevisiae deletion strains, locus YPL051W, strain arl3, stronger effect = lower value 0.982 | S. cerevisiae deletion strains, locus YPL055C, strain LGE1, stronger effect = lower value 0.906 | S. cerevisiae deletion strains, locus YPL078C, strain atp4, stronger effect = lower value 0.971 | S. cerevisiae deletion strains, locus YPL106C, strain sse1, stronger effect = lower value 0.961 | S. cerevisiae deletion strains, locus YPL240C, strain hsp82, stronger effect = lower value 0.994 | S. cerevisiae deletion strains, locus YPL256C, strain CLN2, stronger effect = lower value 0.953 | S. cerevisiae deletion strains, locus YPR119W, strain clb2, stronger effect = lower value 0.986 | S. cerevisiae deletion strains, locus YPR141C, strain kar3, stronger effect = lower value 0.989 | S. cerevisiae deletion strains, locus YPR163C, strain tif3, stronger effect = lower value 0.996 | S. cerevisiae deletion strains, locus YPR167C, strain met16, stronger effect = lower value 0.994 | S. cerevisiae deletion strains, strain wtn01, stronger effect = lower value 1 | S. cerevisiae strains, strain wild type, stronger effect = lower value 0.982
